Pf growth 96h = P. falciparum growth inhibition at 96 hours; P. falciparum luciferase reporter growth, 96 h; Potency, µM (top dose mostly 28.7 µM), without a hit: top-dose activity change, negative = inhibition, actives largely listed as inhibitors; hit rate 6.9% among 320,000; also: % is scaled to controls: 0 for no effect and ±100 for the full control effect
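Readout is luminescence from an integrated firefly luciferase in P. falciparum. Red cells, 2% hematocrit and 0.05% parasitemia final, were cultured with compound through two parasite generations (96 hours) at 37 C, 5% CO2.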
SARS PLpro yeast = inhibitors of SARS-CoV papain-like protease in yeast. S. cerevisiae expressing SARS-CoV PLpro, growth rescue. Potency, µM (series often up to 32.9 µM), for the others: top-dose activity, positive = growth rescue, most hits filed as activators. hit rate 0.19% among 330,000; calls by dose curve; also: 0% is about no effect; nearly all actives have a fitted effect of over 55% in size
AMA1-RON2 inh = AMA1-RON2 (P. falciparum) interaction inhibition | AlphaScreen AMA1-biotinylated RON2 peptide binding | Potency, µM (top dose mostly 58.2 µM), inactives show at the highest dose activity change, negative = inhibition, most hits filed as inhibitors | hit rate 0.2% among 360,000 | AID 720542;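 also: 0% = vehicle wells and -100% = peptide control; nearly all actives have a fitted effect of over 45% in size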
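AMA1 (3D7) with his tag at 25 nM final met compounds first, then biotinylated RON2 peptide at 25 nM; detection used donor plus acceptor beads, 10 µg/mL apiece, read by AlphaScreen after 30 min at room temperature.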
Pf growth 48h = inhibits P. falciparum growth in the first generation, 48 h; P. falciparum luciferase growth in erythrocytes, 48 h; Potency, µM (highest dose often 28.7 µM), inactives show at the top dose activity change, negative = inhibition, actives largely listed as inhibitors; AID 504832; hit rate 5.9% among 310,000; also: % is scaled to controls: 0 for no effect and ±100 for the full control effect
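Luminescence readout; reporter = integrated firefly luciferase in P. falciparum. RBC culture at 2% hematocrit, 0.1% parasitemia final, 37 C/5% CO2; decreased signal taken as growth inhibition.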
An asterisk follows results filed as active; ? = inconclusive; nt = no result shown. Only some compounds are listed: those with a hit (about 9.4% of all), similar ones and a draw of the others. Unless noted, calls follow the shape of the dose curve; as a rule, active = well fitted curve in the direction sought with a large enough effect; inconclusive = small, poorly fitted or top-dose-only effect, or another doubt; inactive = no such curve, though single readings can be large; an effect the other way counts as inactive or inconclusive. Potency is read from the fitted curve at half-maximal effect.

SMILES	Pf growth 96h	SARS PLpro yeast	AMA1-RON2 inh	Pf growth 48h
CNC(=O)c1ccc(-c2sc3nc(N4CCOCC4)c4c(c3c2N)CC(C)(C)OC4)o1	?	3.4%	-14.4%	?
CC(=O)N1CCN(Cc2nc3cc(NC(=O)C4CCCCC4)ccc3n2C)CC1	1.85µM*	nt	12.9%	-22.8%
N#Cc1c(-c2ccco2)c2c([nH]c1=S)CCCC2	10.4µM*	0.7%	-15.7%	-9.7%
CC(C)(CO)Nc1nc(Nc2ccccc2)nc(Nc2ccccc2)n1	7.38µM*	2.6%	-3.4%	13.1µM*
C=CCN1C(=O)c2ccccc2NC1c1cc(Br)cs1 (stereo unspecified)	?	0.8%	-7.4%	10.4µM*
C=C(C)Cn1c(=O)c2c(nc3n2CCN3c2cccc(Cl)c2C)n(C)c1=O	?	-0.7%	-10.0%	9.28µM*
CNS(=O)(=O)c1ccc(NC(=O)c2cc(-c3ccncc3)nc3ccc(Cl)cc23)cc1	44.0%	2.8%	-14.9%	13.1µM*
Cc1ccc(NC(=O)C2CCCCC2)c(O)c1	-19.8%	-0.6%	nt	30.2%
CC(/C=C/c1ccccc1)=N\Nc1ccccc1[N+](=O)[O-]	-25.9%	-2.2%	?	97.2%
COc1cc(OC)cc(N(C(=O)CNC(=O)c2cccs2)C(C(=O)NCC2CCCO2)c2ccccc2)c1 (stereo unspecified)	?	-0.9%	12.1%	5.86µM*
COC(=O)C1=CN(c2cccc(C(F)(F)F)c2)C=C(C(=O)OC)C1c1ccc(O)c(OC)c1	?	-2.6%	-2.6%	nt
O=C(CNC(=O)c1ccccc1O)N/N=C/c1cc(Br)ccc1OC(=O)/C=C/c1ccco1	8.28µM*	31.6%	18.2%	?
COC(=O)c1c(NC(NC(C)=O)C(Cl)(Cl)Cl)sc2c1CCCC2 (stereo unspecified)	10.4µM*	-15.5%	-9.3%	?
OCCC1CN(Cc2cccn2-c2nccs2)CCN1Cc1ccc(F)c(F)c1 (stereo unspecified)	13.1µM*	1.2%	-9.9%	?
CC(C)Oc1ccc(CCC(=O)NNC(=O)c2ccccc2C(=O)O)cc1	47.1%	0.7%	61.7%	-19.4%
NS(=O)(=O)c1ccc(NC(NC(=O)c2cccnc2)C(Cl)(Cl)Cl)cc1 (stereo unspecified)	0.0%	-13.6%	2.6%	4.2%
COc1ccc(C(=O)CC(=O)C(=O)Nc2cccc([N+](=O)[O-])c2C)cc1	?	-0.4%	84.7%	nt
Cc1ccc(C(=O)OCC(=O)N2CCc3ccccc32)cc1	65.8%	-3.3%	-4.8%	141.8%
CN(C)c1ccc(C2Nc3cccc4cccc(c34)N2)cc1	3.7µM*	-0.2%	-8.1%	nt
NS(=O)(=O)c1cccc(NC(=O)CSc2ccccn2)c1	nt	2.7%	0.0%	46.0%
Cc1ccc(C(=O)N/N=C/C=C/c2ccccc2)cc1	1.65µM*	-0.6%	66.5%	-29.8%
CSc1nc2nc(-c3ccccc3)cc(C(F)(F)F)n2n1	1.2%	-3.5%	8.1%	4.15µM*
c1cncc(C(c2nnnn2C2CCCC2)N2CCCC2)c1 (stereo unspecified)	9.28µM*	-1.0%	4.0%	-26.4%
O=c1[nH]c(CN2CCN(S(=O)(=O)c3ccc(Cl)cc3)CC2)nc2cc(Cl)ccc12	?	3.9%	2.8%	-5.8%
COc1ccc2[nH]c(=O)c(CN(C3CCCCC3)C(c3nnnn3Cc3ccco3)C(C)C)cc2c1 (stereo unspecified)	42.1%	-1.7%	0.1%	13.1µM*
SMILES	Pf growth 96h	SARS PLpro yeast	AMA1-RON2 inh	Pf growth 48h
COC(=O)c1cn(C)c2ccc(S(=O)(=O)N3CCCC3)cc2c1=O	3.7µM*	-31.0%	-6.9%	2.0%
CC(C)(C)c1ccc(OCCC(=O)Nc2cccc(S(=O)(=O)NC3=NCCCCC3)c2)cc1	?	-2.3%	-9.9%	11.7µM*
O=C(Nc1ccccc1)c1ccccc1NC(=O)C1CCCCC1	75.7%	-6.0%	-8.5%	-24.5%
C/C(=N\Nc1nc2ccccc2[nH]1)c1ccc([N+](=O)[O-])cc1	0.0657µM*	4.9%	0.0%	0.185µM*
COc1ccccc1CNCc1cc(Br)ccc1OC	?	1.6%	8.1%	11.7µM*
CCCn1c(SCC#N)nc2c(c1=O)C1(CCCC1)Cc1ccccc1-2	4.65µM*	-6.5%	-0.8%	-20.9%
N#C/C(=C\Nc1ccccc1SC(F)(F)F)c1nc(-c2ccccc2)cs1	?	10.2%	-1.8%	?
O=C(Nc1cc(F)cc(F)c1)c1ccc(NCCc2ccccc2)c([N+](=O)[O-])c1	?	-4.5%	-17.2%	13.3%
O=C(NNC1=Nc2ccccc2SC1)c1ccccc1F	?	0.6%	35.3%	?
Cc1nc2cc([N+](=O)[O-])ccc2c(=O)n1-c1ccccc1[N+](=O)[O-]	2.9%	-0.6%	-13.7%	20.3%
COc1cc([N+](=O)[O-])ccc1NC(=O)NN1CCN(C)CC1	-18.9%	0.5%	0.0%	-1.2%

Screening results (PubChem)
